Source: PubChem BioAssay (NCATS)
A number with no mark means an inactive call. No rule for the calls is given here.
Potency is read from the fitted curve at half-maximal effect.

These molecules were tested on HIV-1 nucleocapsid protein NCp7 (binding to TG oligonucleotide) (assay: HIV Nucleocapsid (AID 346;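 also: potency is for inhibitors that block NC binding and lower polarization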)). Conditions: HIV-1 NC / fluorescein-TGTGTGTG probe, fluorescence polarization.
In short: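 Fluorescence polarization binding of 100 nM HIV-1 NC to 10 nM fluorescein-labelled TG4xF oligonucleotide. Buffer was Hepes pH 7.5 with 250mM NaCl, 1uM ZnCl2, TCEP and 2-mercaptoethanol. Compounds were incubated 1 hr at room temperature before the read.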
With COc1cccc(Cn2c(=O)c(-c3cc(F)cc(F)c3)nc3cnc(OC)nc32)c1 the Potency was > 20 µM. CN1CCN(c2ncc3nc(CCc4ccccc4)c(=O)n(Cc4cccs4)c3n2)CC1 was tested, and the Potency was > 20 µM. Cc1noc(C)c1C(=O)N1CCC2(CCN(Cc3nccs3)CC2)CC1 was tested, and the Potency was > 20 µM. For COc1ccc(CNc2cc(-c3cccc(NS(C)(=O)=O)c3)ncn2)c(OC)c1, the Potency was > 20 µM. For COc1ccc(C(=O)N2CCC[C@@]3(CCN(Cc4ccncc4)C3)C2)cc1, the Potency was > 20 µM. For c1ccc(C(c2ccccc2)N2CCCC3(CCNCC3)C2)cc1, the Potency was > 20 µM. For COCC(=O)N1CCC2(CC1)CCN(c1ccc(-c3ccccc3)cc1)CC2, the Potency was > 20 µM. In the case of COc1ncc2nc(-c3ccc(F)cc3)c(=O)n(Cc3ccc(F)cc3)c2n1, the Potency is reported as > 20 µM. CC(=O)NCCNc1nc(-c2ccccc2C(F)(F)F)nc2ccccc12 was tested, and the Potency was > 20 µM. With O=C(Nc1ccccc1)N1CCC2(CC1)CCN(C(=O)c1ccncc1)CC2 the Potency was > 20 µM. In the case of Cc1noc(C)c1C(=O)N1CCC2(CCCN(Cc3nccs3)C2)CC1, the Potency is reported as > 20 µM. For CN1CCN(c2ncc3ncc(=O)n(C4CC4)c3n2)CC1, the Potency was > 20 µM. COCCn1c(=O)c(-c2ccccc2)nc2cnc(Oc3ccc(OC)cc3)nc21 was tested, and the Potency was > 20 µM. With Cn1cc(-c2nc3cnc(N4CCNCC4)nc3n(-c3ccccc3)c2=O)c2ccccc21 the Potency was > 4 µM. COC(=O)N1CCC[C@@]2(CCN(C(=O)NC(C)C)C2)C1 was tested, and the Potency was > 20 µM. In the case of CCNc1ncc2nc(-c3ccc(F)cc3)c(=O)n(CCOC)c2n1, the Potency is reported as > 4 µM. CC(=O)N1CCC[C@@]2(CCN(c3ncccn3)C2)C1 was tested, and the Potency was > 20 µM. With Cc1ccccc1-c1nc(NCc2cccnc2)c2ccccc2n1 the Potency was > 20 µM. c1ccc(CNc2ncncc2-c2cccnc2)cc1 was tested, and the Potency was > 20 µM. For CN(C)c1ncc2nc(-c3ccc(Cl)cc3)c(=O)n(C)c2n1, the Potency was > 20 µM. COc1ccccc1CCn1c(=O)c(CCc2ccccc2)nc2cncnc21 was tested, and the Potency was > 20 µM. With c1cncc(-c2nc(NCc3cccs3)c3ccccc3n2)c1 the Potency was > 20 µM. For CC(=O)N1CCC2(CCN(Cc3ccccc3)CC2)CC1, the Potency was > 20 µM. COCCn1c(=O)c(-c2ccc(OC)cc2)nc2cnc(OC)nc21 was tested, and the Potency was > 20 µM. With CN1CCN(c2ncc3nc(CCc4ccccc4)c(=O)n(C)c3n2)CC1 the Potency was > 20 µM. With COc1ccc(Oc2ncc3ncc(=O)n(Cc4cccs4)c3n2)cc1 the Potency was > 20 µM. O=C(c1ccncc1)N1CCC2(CC1)CCN(c1ccncc1)CC2 was tested, and the Potency was > 20 µM. For COc1ncc2nc(-c3cn(C)c4ccccc34)c(=O)n(CCc3ccccc3)c2n1, the Potency was > 20 µM. With Cc1noc(C)c1C(=O)N1CCC2(CCCN(c3ccncc3)C2)CC1 the Potency was > 20 µM. In the case of COc1ccccc1CNc1nc(-c2ccoc2)nc2ccccc12, the Potency is reported as > 20 µM. With Cn1cccc1C(=O)N1CCC2(CCCN(Cc3ccncc3)C2)CC1 the Potency was > 20 µM. With Cc1nc2cnc(Oc3ccccc3)nc2n(Cc2cccs2)c1=O the Potency was > 4 µM. In the case of CNc1ncncc1-c1ccccc1C, the Potency is reported as > 20 µM. With COc1ncc2nc(-c3ccc(F)cc3)c(=O)n(C3CC3)c2n1 the Potency was > 20 µM. For Cc1cnc(CNc2cc(-c3cccnc3)ncn2)cn1, the Potency was > 20 µM. For O=C(c1csnn1)N1CCC2(CCCN(Cc3ccccc3)C2)CC1, the Potency was > 20 µM. With COc1ccccc1CNc1cc(-c2ccccc2C)ncn1 the Potency was > 20 µM. COc1ccc(-n2c(=O)c(CCc3ccccc3)nc3cnc(N4CCNCC4)nc32)cc1 was tested, and the Potency was > 20 µM. O=c1c(-c2cccc(Cl)c2)nc2cncnc2n1Cc1ccccc1Cl was tested, and the Potency was > 20 µM. COc1ccc(-n2c(=O)c(C)nc3cncnc32)cc1 was tested, and the Potency was > 20 µM.
